High-throughput results: PubChem, several laboratories
Mcl1-Noxa inh: Mcl-1/Noxa interaction inhibition; inhibition, % at 21.7 µM; AID 1022; 220,000 compounds, 1.5% hits; TR-FRET Mcl-1/Noxa peptide binding, 2 h; Q07820;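 active = compounds that cut the protein-peptide binding signal by more than 50% relative to plate controls in a single-dose test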;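 also: His-tagged Mcl-1 with rhodamine Noxa BH3 peptide and terbium anti-His antibody; 0% = Mcl-1 plus Noxa peptide wells and 100% = peptide-only wells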
Target sequence (Q07820 whole entry, looked up): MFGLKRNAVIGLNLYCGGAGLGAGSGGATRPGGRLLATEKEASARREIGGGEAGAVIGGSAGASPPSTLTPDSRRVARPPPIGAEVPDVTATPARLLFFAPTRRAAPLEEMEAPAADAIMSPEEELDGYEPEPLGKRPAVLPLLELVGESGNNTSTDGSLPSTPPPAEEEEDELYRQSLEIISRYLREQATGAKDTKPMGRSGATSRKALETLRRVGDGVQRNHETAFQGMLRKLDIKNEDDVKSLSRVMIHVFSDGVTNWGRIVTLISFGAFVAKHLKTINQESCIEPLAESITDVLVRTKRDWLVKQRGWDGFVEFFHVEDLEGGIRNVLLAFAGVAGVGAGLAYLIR
MCL1-BIM inh: disrupts human MCL1 binding to BIM-BH3 peptide | Q07820 | 320,000 compounds, 0.68% hits | inhibition, % at 10.9 µM | AID 2057 | GST-MCL1 / FITC-Bim-BH3 fluorescence polarization;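 active = inhibition above the mean inhibition of all tested compounds plus 3 SD, set per campaign, cut at about 40% in these data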;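 also: 0% = DMSO wells and 100% = unlabeled Bim-BH3 peptide control; higher means more loss of mP so more displacement of Bim peptide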
zVAD death inh: blocks zVAD induced death of L929 cells | L929 zVAD necroptosis rescue, ATP luminescence, 24 h; with zVAD 60 µM | viability rescue, % at 10 µM | 220,000 compounds, 0.38% hits;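 active = activation, scaled between plate controls, above about 75%, limit read from the data; inactive = activation under that limit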;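 also: 0% = zVAD with DMSO and 100% = DMSO alone without zVAD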
Mcl1-Bid inh: Mcl-1/Bid interaction inhibition; Q07820; TR-FRET Mcl-1/Bid-Dy647 peptide binding, 1536-well; inhibition, % at 21.7 µM; 220,000 compounds, 0.97% hits; AID 1021;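 active = compounds that cut the binding signal by more than half at the single screening dose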;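 also: His-tagged Mcl-1 with europium anti-His antibody binding Bid BH3 peptide; 0% = Mcl-1 plus peptide wells and 100% = peptide-only wells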
Mcl-1 Bim block: human Bim-Mcl-1 interaction inhibition. Q07820. Bead-based flow cytometry, Bim peptide-Mcl-1 binding. inhibition, % at 10 µM. 190,000 compounds, 0.1% hits. AID 1009; in the data active = inhibition above about 40%;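 also: 0% = no compound tracer wells and 100% = peptide blocker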
TNF death inh: inhibitors of TNF-alpha induced necroptosis in Jurkat FADD-/- cells. 220,000 compounds, 0.068% hits. Jurkat FADD-/- TNF necroptosis rescue, ATP luminescence, 24 h; 0 = TNF only, 100 = no-TNF cells. activation (protection from cell death), % at 10 µM;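 active = activation, meaning protection from cell death, of at least 50% relative to plate controls; inactive = activation below 50%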;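 also: necroptosis triggered by 40 ng/mL TNF-alpha added together with compound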
Numbers without * were called inactive; . = not tested or not shown. Rows were chosen to be rich in hits. Some 2.4% of all compounds tested hit in one or more screens of this group.

SMILES | Mcl1-Noxa inh | MCL1-BIM inh | zVAD death inh | Mcl1-Bid inh | Mcl-1 Bim block | TNF death inh
COc1cc(/C=N/NC(=O)CN(Cc2ccco2)S(=O)(=O)c2ccccc2)ccc1O | 24 | -2 | 2 | -23 | 45* | 3
NS(=O)(=O)c1ccc(N/C=C\C(=O)c2ccc(F)cc2)cc1 | -9 | -11 | 1 | -24 | 1 | -2
COC(=O)CC1Sc2ccccc2NC1=O (stereo not given) | 14 | 12 | 2 | -25 | -3 | 1
O=C(CSc1cc(Cl)ccc1Cl)Nc1ccc(N2CCOCC2)cc1 | . | 10 | . | . | . | .
CCN(CCO)c1ccc(-n2c(N)c(C(=O)OC)c3nc4ccccc4nc32)cc1 | 52* | 5 | 2 | 6 | -2 | -2
COC(=O)CSC1=C(C#N)C(c2ccc(C(C)C)cc2)CC(=O)N1 (stereo not given) | -4 | 2 | 9 | -17 | 1 | 56*
C=CCn1c(SCC(=O)Nc2sccc2C(N)=O)nc2ccc(Cl)cc2c1=O | 30 | 8 | 0 | 61* | -3 | 0
O=C(c1ccc(COc2ccc3c(c2)CCC3)o1)N1CCN(c2ccccc2)CC1 | . | 9 | 1 | . | . | -1
CCSC1(SCC)N=C(N)C2(C#N)C(c3ccccc3)NC3=C(CCC3)C12C#N (stereo not given) | -1 | 26 | 1 | -54 | 0 | -8
Cc1ccc(C(=O)C(C)OC(=O)Cn2c(C)csc2=O)cc1 (stereo not given) | . | 0 | . | . | . | .
CC(=O)c1sc2nc(CSc3nnnn3-c3ccccc3)[nH]c(=O)c2c1C | 96* | -65 | 2 | 3 | -1 | 1
O=C(O)c1ccc(N/N=C/c2ccc(OC(=O)c3cccc(Cl)c3)cc2)cc1 | 92* | 0 | 0 | 46 | . | -1
CCOC(=O)c1nnn(-c2nonc2N)c1CSc1ccccc1 | 6 | 4 | 0 | 52* | -2 | 1
O=c1cc(-c2ccccc2)c2ccc(O)cc2o1 | . | 0 | . | . | . | .
Fc1ccc(COc2ccc(C(=S)N3CCCC3)cc2)cc1 | . | 4 | . | . | . | .
N#Cc1c(-c2cccnc2)c2c([nH]c1=S)CCCC2 | 46 | -4 | 1 | -41 | 1 | 1
O=C(CSc1nnc(-c2cccnc2)o1)Nc1cccc(F)c1 | . | 0 | . | . | . | .
COc1cc2[nH]c(=O)n(CCC(=O)N3CCN(c4cccc(C)c4C)CC3)c(=O)c2cc1OC | 21 | 3 | 3 | 54* | -3 | -2
O=C(CN(Cc1ccc(F)cc1)S(=O)(=O)c1ccccc1)N1CCCCC1 | 62* | 6 | 0 | -24 | -3 | 0
CCn1cc(C(=O)NCc2ccco2)c(=O)c2cc(S(=O)(=O)N3CCCCCC3)ccc21 | 12 | -3 | 0 | -13 | 0 | -11
N#CC1(NC(=O)COC(=O)c2cc(O)c3ccccc3c2O)CCCCC1 | . | 40* | . | . | . | .
CCn1c2ccccc2c2cc(NC(=O)CNCC3CCCO3)ccc21 (stereo not given) | 52* | 0 | 71 | 5 | -1 | 4
Nc1ccc(CC2SC(=O)NC2=O)cc1 (stereo not given) | 0 | 8 | 1 | -106 | 11 | 1
COc1cc(/C=N/NC(=O)c2cccc(S(=O)(=O)N3CCOCC3)c2)cc(OC)c1O | 46 | 4 | 3 | -29 | 0 | 2
Cc1nc(NC(=O)c2ccccc2)sc1-c1csc(Nc2cccc(Cl)c2)n1 | 98* | -23 | 0 | 94* | 0 | -3
SMILES | Mcl1-Noxa inh | MCL1-BIM inh | zVAD death inh | Mcl1-Bid inh | Mcl-1 Bim block | TNF death inh
CCc1nnc(NC(=O)COc2ccc3c(c2)OCO3)s1 | . | -6 | . | . | . | .
Cc1cc(NC(=O)CCN2C(=O)/C(=C\c3ccccc3)SC2=S)no1 | 71* | 3 | 0 | -5 | . | 0
CCCn1cc(CN2CCC(n3nccc3NC(=O)c3ccccc3)CC2)c(C)n1 | . | 5 | . | . | . | .
O=C(CSc1ncnc2ccccc12)Nc1ccc2c(c1)OCCO2 | -8 | 7 | 1 | -2 | 0 | 0
COc1ccc(/C=N/Nc2nonc2N)cc1 | 61* | 3 | 0 | -12 | 0 | -2
c1ccc(-n2cnc3ccccc32)nc1 | . | -1 | . | . | . | .
COc1ccc(OC)c(-c2cc(C(=O)N/N=C/c3cc(OC)c(OC)cc3OC)c3ccccc3n2)c1 | . | -1 | . | . | . | .
COc1ccc(NC2c3ncccc3C(=O)N2Cc2ccccc2)c(OC)c1 (stereo not given) | 43 | 31 | 0 | 64* | 6 | -2
CCCCCCCCCCCCCCCC[n+]1cccc2ccccc21 | 89* | 8 | 12 | 91* | 0 | -16
Cc1cc(Cl)ccc1N=c1ssnc1Cl | 25 | 3 | 0 | -10 | -1 | -7
O=C1NC(=Nc2ccccc2)SC1Cc1cccc(Cl)c1Cl (stereo not given) | 7 | -6 | 1 | -20 | -2 | 79*
CCN(CC)CCn1c(NCc2ccccn2)nc2ccccc21 | 34 | 0 | -1 | 85* | -6 | 0
COC(=O)CCC(=O)Nc1ccc(S(=O)(=O)Nc2nc(C)cc(C)n2)cc1 | . | 10 | . | . | . | .
Nc1c(N(CCC2=CCCCC2)C(=O)c2ccccc2F)c(=O)[nH]c(=O)n1Cc1ccccc1 | . | -18 | . | . | . | .
Cc1cc(OCC(=O)Nc2ccc(N3CCN(C(=O)c4ccco4)CC3)cc2)cc(C)c1Cl | 15 | 3 | 0 | 57* | 0 | -14
CCOC(=O)c1c(C)[nH]c(C(=O)CSc2nc3ccccc3o2)c1C | 69* | 0 | 0 | -7 | -1 | -2
COc1ccc(CCNS(=O)(=O)CCNC(=O)c2ccc3c(c2)OCO3)cc1 | . | 1 | . | . | . | .
CCOC(=O)c1c(N)sc(=S)c2c1CCC2 | 57* | 46* | 0 | 54* | 0 | -3
O=C(Nc1ccc2nc(-c3ccco3)c(-c3ccco3)nc2c1)NC1CC1 | 102* | . | 0 | 29 | 21 | -7
Cc1ccc(NC(=O)Cn2cnc3c(cnn3C(C)(C)C)c2=O)cc1 | 34 | 7 | 84* | -12 | 2 | 2
CCN1CCN(c2nc(-c3ccncc3)nc3ccccc23)CC1 | 51* | 6 | 4 | -15 | 5 | -4
NS(=O)(=O)c1ccc(-c2ccc(/C=C3\SC(=S)N(C4CCS(=O)(=O)C4)C3=O)o2)cc1 (stereo not given) | 79* | -58 | 0 | 51* | . | -11
O=C(O)CC(=O)NC12CC3CC(CC(C3)C1)C2 | 13 | -2 | 0 | 14 | 0 | 0
Cc1nc2ccccc2n1C(=O)c1ccccc1[N+](=O)[O-] | -1 | -8 | 1 | 52* | -4 | 0
